# Sampled rows, rich in hits. Any-hit rate of the full collection: about 5.3%.
# Vaccinia Venus: vaccinia inhibition (Venus reporter). Vaccinia virus Venus reporter expression, fluorescence. Potency, µM (series often up to 36.5 µM), inactives show at the highest dose activity change, negative = inhibition, usual class: inhibitors. actives 0.46% (n = 330,000); calls by dose curve; tested in A549 cells; further: nearly all actives have a fitted effect of over 30% in size
# Lassa entry inh: blocks Lassa virus binding to or entry into cells; Lassa virus pseudotype entry inhibition, cell reporter; Potency, µM (highest dose often 37.9 µM), for inactives: at the highest dose activity change, negative = inhibition, usual class: inhibitors; actives 1.2% (n = 300,000); AID 540256; calls by dose curve; tested in HEK293 cells; further: nearly all actives have a fitted effect of over 50% in size
# VACV mCherry inh: vaccinia inhibition (mCherry reporter); Vaccinia virus mCherry reporter infection, fluorescence; Potency, µM (series often up to 36.5 µM), for inactives: at the highest dose activity change, negative = inhibition, most hits filed as inhibitors; actives 0.63% (n = 310,000); AID 720579; calls by dose curve; tested in A549 cells; further: nearly all actives have a fitted effect of over 35% in size
# FMDV antiviral: foot and mouth disease virus antiviral activity; FMDV antiviral cell-based qHTS; Potency, µM (titrated, usually from 57.9 µM), for inactives: at the highest dose activity change, negative = inhibition, hits mostly inhibitors; actives 1.2% (n = 410,000); AID 1159524; calls by dose curve; tested in HEK293T cells; further: read-out not given here; nearly all actives have a fitted effect of over 45% in size
# Marburg entry inh: inhibitors of Marburg virus binding or cell entry; Marburg virus pseudotyped entry inhibition, cell reporter; Potency, µM (top dose mostly 37.8 µM), without a hit: top-dose activity change, negative = inhibition, actives largely listed as inhibitors; actives 1.8% (n = 300,000); calls by dose curve; tested in HEK293 cells
# HCV inh: inhibitors of hepatitis C virus infection; Huh7.5.1 HCVcc-Cre infection, luciferase reporter, 44 h; Potency, µM (highest dose often 41.8 µM), for the others: top-dose activity change, negative = inhibition, usual class: inhibitors; actives 3.4% (n = 340,000); active means well fitted inhibition curve with a large enough effect; inconclusive means small, poorly fitted or top-dose-only effect, or another doubt; inactive means no such curve, though single readings can be large or run the other way
#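 Cells seeded at 1,000/well and cultured 4 h, then compounds added followed by HCVcc-Cre virus (~0.5 moi). After 44 h further culture, luciferase substrate was added, plates held 15 min at room temperature, and luminescence read for 15 sec.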
# Active calls of the source: *; i = inactive; ? = inconclusive; . = not tested or not shown; + = active, no number; ! = not confirmed by another sample; [ ] = remark or other dose. On the % scale 0 is the no-effect control and ±100 the full control effect; potency means the concentration at half of the fitted maximal effect.
SMILES,Vaccinia Venus,Lassa entry inh,VACV mCherry inh,FMDV antiviral,Marburg entry inh,HCV inh
CCS(=O)(=O)c1ccc(C(=O)Nc2cccc(Cl)c2)c(Cl)c1Cl,?,?,.,28.2µM*,?,?
CC(=O)c1ccc(N2CCN(C(=O)CCC(=O)Nc3ccc4nc(N5CCCCC5)cc(C)c4c3)CC2)cc1,-20.0%,20.0%[46.1 µM],-19.6%,0.0%,26.1%[46.1 µM],.
CN(Cc1ccccc1)C(=O)Nc1ccc2c(c1)N(C)C(=O)c1ccccc1S2,-7.4%,?,-16.7%,0.0%,10µM*,.
CCN(CC)c1ccc(NC(=O)CNCc2ccccc2Cl)c(C)c1,-22.2%,10µM*,?,10.2%,-1.3%[46.1 µM],-29.1%
CCOC(=O)N1CCN(Cc2ccc(O)c3ncccc23)CC1,?,?,?,-12.9%,?,4.47µM*
COc1ccc(OC)c2c1sc(=NC(=O)C(C)(C)C)n2C,?,.,?,0.0%,.,10µM*
COc1ccc(C(=O)/C(=C\c2ccco2)N2C=CC=CC2=C(C#N)C#N)cc1,?,?,?,11.2µM*,?,11.2µM*
Oc1ccc2c(c1)oc1cc(O)ccc12,?,?,10µM*,60.6%,-22.8%,?
O=C(Nc1ccc(Cl)cc1)Nc1ccc(N2CCCC2)c(S(=O)(=O)Nc2ccccc2Cl)c1,?,5.01µM*,?,-8.9%,1.58µM*,5.62µM*
CC1=CN2C(=N)/C(=C/c3ccc(C)o3)C(=O)N=C2S1,-12.1%,1.26µM*,-12.3%,?,9.5%,33.9%
COc1ccc(-n2c(=O)c3c4c(sc3n(Cc3ccc(C)cc3C)c2=O)CCC4)c(OC)c1,-10.9%,-6.4%[46.1 µM],-13.0%,-14.3%,8.0%[46.1 µM],.
CCC(C)NS(=O)(=O)c1ccc(S(=O)(=O)N2CCCC3(CCCCC3)C2)cc1 (centres undefined),.,?,.,?,?,10µM*
O=C(OCCN1C(=O)c2ccccc2C1=O)c1cc(S(=O)(=O)N2CCOCC2)ccc1Cl,-24.6%,-14.4%,.,-9.6%,-3.0%,-2.8%
Cc1cc(C)cc(NC(=S)NCCc2ccc(S(N)(=O)=O)cc2)c1,-5.7%,-9.8%,i,-19.1%,7.3%[46.1 µM],-2.3%
COc1ccc(NC(=S)N2CCCC(c3nc4ccc(C)cc4[nH]3)C2)c(OC)c1 (centres undefined),.,-10.3%,.,-5.5%,-9.4%,?
O=C(Nc1cccnc1)C1(F)C(F)(F)C(F)(F)C(F)(F)C(F)(F)C1(F)F,-24.5%,1.5%,.,-20.9%,?,3.16µM*
N#Cc1c([N+](=O)[O-])cc([N+](=O)[O-])cc1S(=O)(=O)Cc1ccccc1,?,11.2µM*,?,28.2µM*,?,10µM*
CN1/C(=C\C(=O)COC(=O)C2COc3ccccc3O2)C(C)(C)c2ccccc21 (centres undefined),4.6%,5.4%,-8.5%,-9.6%,-6.6%[46.1 µM],2.0%
CCOC(=O)c1c(C)c(-c2ccccc2)n(CC(=O)Nc2cccc(C)c2C)c1C,-5.0%,.,-0.3%,8.1%,-1.6%[46.1 µM],.
C[C@]12CC[C@H](O)C[C@H]1CC[C@@H]1[C@@H]2CC[C@]2(C)[C@@H](C3=CC(=O)OC3)CC[C@]12O,1.12µM*,.,?,-16.9%,.,2µM*
CN(C)CC/C=C1\c2ccccc2Sc2cc(F)c(Cl)cc21,?,?,-8.8%,?,14.1µM*,?
COc1cc2cc(CN(CCc3cccc(C)c3)C(=S)NCCCN3CCOCC3)c(=O)[nH]c2cc1OC,?,?,-3.1%,-10.7%,10µM*,?
Cc1ccccc1CN1C(=O)CS/C1=N/N=C/c1ccco1,-13.6%,10µM*,-17.1%,-14.6%,11.2%[46.1 µM],?
N[C@@H](CO)C(=O)NNCc1ccc(O)c(O)c1O,.,.,.,.,-31.4%,.
O=C(/C=C/c1ccnc2ccccc12)c1cccs1,-19.7%,?,i,-70.3%,3.16µM*,?
SMILES,Vaccinia Venus,Lassa entry inh,VACV mCherry inh,FMDV antiviral,Marburg entry inh,HCV inh
COc1cccc(-c2ccnc(-n3ncc(C(=O)N(C)CCc4ccccn4)c3C)n2)c1,-8.5%,.,-12.5%,5.6%,.,.
O=C(O)c1ccccc1N/N=C\c1ccnc2ccccc12,-12.7%,?,.,10µM*,3.98µM*,6.4%
COc1ccc(COC(=O)C2=C(C)NC(=O)NC2c2cccc(Br)c2)cc1 (centres undefined),.,.,.,?,.,10µM*
CC(=O)Nc1ccc(NC(=O)c2ccc3c(c2)CCN3S(=O)(=O)c2ccc(C)cc2)cc1,-10.7%,11.9%[46.1 µM],-24.4%,?,6.5%[46.1 µM],.
COC(=O)C1=C(c2ccc(-c3ccccc3)c(F)c2)C[C@@H]2CC[C@H]1N2C(=O)NCCOc1ccccc1,?,.,-1.7%,?,.,12.6µM*
COc1cc(Cl)c(C)cc1NC(=O)CSc1cc(-c2ccccc2)nc(C)n1,-11.5%,-5.5%[46.1 µM],-13.5%,-19.7%,-0.9%[46.1 µM],.
O=C(Nc1ccc(Cl)cc1)N1CCC(c2nc(-c3ccccc3Cl)no2)CC1,?,-43.7%,-24.2%,0.0%,?,7.08µM*
O=C(OCc1nc2scc(-c3ccccc3)c2c(=O)[nH]1)c1cc([N+](=O)[O-])ccc1Cl,-7.6%,-0.3%,-15.0%,39.8µM*,12.7%,-0.1%
CC(C)C(=O)NC(=O)[C@@H]1CCCN1C(=O)C=Cc1ccccc1,.,.,.,.,1.4%[14.2 µM],.
Cc1ccc(NC(=S)N2CCCC(c3nc4ccc(C)cc4[nH]3)C2)c(C)c1 (centres undefined),?,-12.7%,?,.,?,10µM*
CCc1noc(C)c1C(=O)Nc1nc(-c2cccs2)cs1,-7.3%,-2.8%,i,-13.7%,13.0%[46.1 µM],-12.3%
CCc1nn2c(=O)cc(COC(=O)c3ccccc3NC(=O)COc3ccccc3C)nc2s1,-8.9%,14.9%[46.1 µM],-12.9%,21.6%,.,.
Oc1ccc(Cl)cc1-c1cc(-c2ccccc2Cl)[nH]n1,.,-3.8%,.,38.2%,-0.9%,12.6µM*
Cc1ccc(Nc2nc3ccccc3n3cnnc23)cc1C,-5.5%,-20.4%[46.1 µM],-13.0%,-21.7%,2.0%[46.1 µM],4.8%
CCCCN=c1scc(-c2ccc3c(c2)NC(=O)CO3)n1N=C1CCCC1,.,?,.,25.1µM*,?,7.94µM*
O=C(Nc1ccccc1)C1=C[C@H](C2CCCCC2)C[C@H](OCCCCO)O1,-24.8%,.,-22.6%,42.3%,.,3.3%
COc1cccc(-c2nn(C)c3sc(C(=O)NCc4ccc(OC)cc4OC)cc23)c1,-27.0%,?,?,-16.6%,-2.2%[46.1 µM],.
COCCn1ccc2c(OCC(=O)NCc3ccccc3)cccc2c1=O,-6.7%,1.58µM*,-7.4%,-0.6%,22.4%,6.1%
Cn1c(/C=C/c2ccc([N+](=O)[O-])o2)nc2ccccc2c1=O,?,2.82µM*,4.47µM*,25.1µM*,?,2µM*
Oc1cc2c(cc1CN1CCc3ccccc3C1)OCO2,-21.3%,24.2%[46.1 µM],?,-19.3%,-0.4%[46.1 µM],10.4%
CCOc1ccc(CCNC(=O)c2oc(=O)c3ccccc3c2-c2ccc(C)cc2)cc1OCC,-0.7%,?,-3.2%,-18.1%,1.7%[46.1 µM],.

# From PubChem BioAssay
